Source: PubChem BioAssay (NCI)
The panel holds about 79,000 compounds, 15% with a hit somewhere; the sample as a whole holds those more often. Values without a mark were called inactive. Calls of active or inactive are those of the source. Rule as the data show it: active = growth inhibition above about 70%; inactive = the rest.

Assays:
[1] = NCI Yeast Anticancer Drug Screen. Data for the rad50 strain (AID 155);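 also: 0% = growth of vehicle-only cultures of the same strain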; conditions: S. cerevisiae rad50 strain growth inhibition, stronger effect = higher value
Method in brief: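 Yeast carrying a defined DNA repair defect were exposed to test compounds, and growth was compared with vehicle-treated controls to give percent inhibition.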

[2] = NCI Yeast Anticancer Drug Screen. Data for the mec2-1 strain (AID 157); conditions: S. cerevisiae mec2-1 strain, stronger effect = higher value
Method in brief: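 Compounds were applied to mec2-1 yeast cells. Their growth was then compared with that of vehicle-treated cultures to give growth inhibition.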

[3] = NCI Yeast Anticancer Drug Screen. Data for the sgs1 mgt1 strain (AID 161);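 also: 0% = growth of cultures given vehicle only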; conditions: S. cerevisiae sgs1 mgt1 strain, stronger effect = higher value
Method in brief: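 This yeast growth screen uses a strain with defined DNA-repair lesions; compound-treated growth is compared with vehicle-treated growth.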

[4] = NCI Yeast Anticancer Drug Screen. Data for the cln2 rad14 strain (AID 165);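 also: 0% = growth equal to vehicle treated cultures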; conditions: S. cerevisiae cln2 rad14 strain, stronger effect = higher value
Method in brief: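 Strain: cln2 rad14 yeast, altered in cell cycle control and DNA damage repair. Read-out: growth inhibition vs vehicle.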

[5] = NCI Yeast Anticancer Drug Screen. Data for the bub3 strain (AID 167); conditions: S. cerevisiae bub3 mutant strain, stronger effect = higher value
Method in brief: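 Compounds were applied to a genetically altered yeast strain carrying a cell-cycle control defect. Growth inhibition was scored against vehicle-treated controls.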

[6] = NCI Yeast Anticancer Drug Screen. Data for the mlh1 rad18 strain (AID 175); conditions: S. cerevisiae mlh1 rad18 strain growth inhibition, stronger effect = higher value
Method in brief: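 A repair-deficient yeast strain is exposed to test compound, and growth is scored relative to vehicle-treated controls.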

[7] = at 5.0 µM (retest, dose inferred, filed as 0.5)
[8] = at 50.0 µM (retest, dose inferred, filed as 5.0)

SMILES | growth inhibition [1, 7] [%] | growth inhibition [1, 8] | growth inhibition ([1]; at 50.0 µM) | growth inhibition [2, 7] [%] | growth inhibition [2, 8] | growth inhibition ([2]; at 50.0 µM) | growth inhibition [3, 7] [%] | growth inhibition [3, 8] | growth inhibition ([3]; at 50.0 µM) | growth inhibition [4, 7] [%] | growth inhibition [4, 8] | growth inhibition ([4]; at 50.0 µM) | growth inhibition [5, 7] [%] | growth inhibition [5, 8] | growth inhibition ([5]; at 50.0 µM) | growth inhibition [6, 7] [%] | growth inhibition [6, 8] | growth inhibition ([6]; at 50.0 µM)
CC(/C=C/NNC1=NC(c2ccccc2)C(c2ccccc2)=NN1)Sc1ccccc1N (configuration not stated) | 43 | 43% | 92.8% (active) | 22 | 22% | 93.2% (active) | 31 | 31% | 90.7% (active) | 18 | 18% | 90.8% (active) | 25 | 25% | 92.9% (active) | 17 | 17% | 91.3% (active)
CCOC(=O)C(NS(=O)(=O)c1ccccc1)(C(F)(F)F)P(=O)(OCC(C)C)OCC(C)C (configuration not stated) | 4 | -2% | 98.5% (active) | 8 | -2% | 96.1% (active) | -7 | -3% | 96.2% (active) | 2 | 13% | 97.3% (active) | 4 | 0% | 96.2% (active) | 0 | 17% | 98% (active)
O=C1OC(=O)C2C(c3ccccc3)=C(c3ccccc3)C(c3ccccc3)=C(c3ccccc3)C12 (configuration not stated) | 37 | 77% (active) | 61% | 35 | 72% (active) | 50% | 33 | 62% | 54.4% | 32 | 67% | 76.2% (active) | 29 | 63% | 56% | 47 | 81% (active) | 62%
O=S(=O)(Nc1ccccc1)c1ccccc1C(O)(c1ccccc1)c1ccccc1 | 6 | 71% (active) | 93.6% (active) | -15 | 94% (active) | 73.1% (active) | -179 | 48% | 92.1% (active) | -2 | 82% (active) | 85.2% (active) | 15 | 96% (active) | 81.2% (active) | -21 | 92% (active) | 95.5% (active)
Cc1cc(C)c(O)c(C2CC3CCC2(C)C3(C)C)c1 (configuration not stated) | 2 | 87% (active) | 95.6% (active) | 1 | 92% (active) | 95% (active) | 5 | 91% (active) | 95.8% (active) | 4 | 91% (active) | 95.2% (active) | 7 | 92% (active) | 96.5% (active) | -1 | 94% (active) | 95.5% (active)
CC(C)CCN1CCC2(CCCCC2)CC1 | 4 | 1% | 40.5% | 5 | -6% | 24.1% | 6 | 0% | 51.3% | 7 | -5% | 88.3% (active) | 2 | -3% | 59.5% | 5 | 3% | 66.3%
C/C(=N\N=C(N)N)c1ccc2c(c1)Cc1cc(/C(C)=N/N=C(N)N)ccc1-2 | 42 | 98% (active) | 87.8% (active) | 40 | 99% (active) | 88.8% (active) | 39 | 99% (active) | 84.7% (active) | 43 | 99% (active) | 87.2% (active) | 52 | 98% (active) | 83.3% (active) | 54 | 98% (active) | 90% (active)
CC[n+]1c(/C=C/c2ccc(N(C)C)cc2)ccc2ccccc21 | -5 | 99% (active) | 99% (active) | 23 | 99% (active) | 99.2% (active) | -2 | 99% (active) | 98% (active) | -5 | 98% (active) | 99% (active) | 1 | 99% (active) | 98.8% (active) | 13 | 99% (active) | 98.5% (active)
CCCc1nc2c(nc1C)C(=O)C=CC2=O | -101 | 96% (active) | 96.5% (active) | -37 | 99% (active) | 97.5% (active) | -46 | 95% (active) | 81.6% (active) | -44 | 97% (active) | 86.5% (active) | -53 | 96% (active) | 97.1% (active) | -80 | 96% (active) | 98.3% (active)
O=[N+]([O-])c1ccc(Sc2ccsc2)c([N+](=O)[O-])c1 | 4 | 79% (active) | 46.5% | 14 | 87% (active) | 34.5% | 21 | 93% (active) | 48.5% | 4 | 61% | 31.8% | 11 | 86% (active) | 41.5% | 45 | 96% (active) | 78.8% (active)
Nc1ccc2c(c1)Cc1c(Cl)cccc1-2 | 1 | 95% (active) | 96% (active) | 3 | 96% (active) | 54.4% | 3 | 90% (active) | 89.4% (active) | -12 | 92% (active) | 80.2% (active) | -3 | 94% (active) | 94.3% (active) | -1 | 95% (active) | 95.2% (active)
CCCCn1cnc2c(SCc3ccccc3[N+](=O)[O-])nc(N)nc21 | 1 | -2% | 94.9% (active) | -2 | 1% | 98.2% (active) | 1 | 2% | 96.9% (active) | -15 | -27% | 90.4% (active) | 1 | 30% | 98.7% (active) | 3 | 3% | 96.7% (active)
O=c1ncccn1[C@@H]1O[C@H](CO)[C@H](O)C1O (some centres not stated) | 21 | 22% | 64.3% | 13 | 12% | 28.4% | 15 | 12% | 4.15% | 10 | 12% | 10.8% | 23 | 10% | -5.75% | 7 | 31% | -9.3%
CCN(CC)c1ccc(NC(CC(O)c2ccccc2)c2ccccc2)cc1 (configuration not stated) | -14 | 1% | -24% | -3 | -1% | 5.8% | -5 | 5% | -0.8% | -5 | -3% | 51.5% | -4 | 2% | 21.1% | -5 | -7% | 24.5%
CCC(CC)C1(C(=O)OCCN(CC)CC)CCCCC1 | 1 | 48% | 72.5% (active) | -1 | 13% | 5.8% | -2 | 20% | 45% | 2 | 9% | 3.5% | -1 | 48% | 73% (active) | 4 | 32% | 43.2%
O=C(CCC(O)(c1ccccc1)c1ccccc1)c1ccccc1 | -4 | 97% (active) | 65.8% | -13 | 98% (active) | -11.9% | -11 | 98% (active) | 13.2% | -89 | 99% (active) | -27.2% | -9 | 46% | 4.9% | -3 | 98% (active) | 70.5% (active)
CN(C)c1ccc(/C=N/N=C(/C#N)[S][Sn]([S]/C(C#N)=N/N=C/c2ccc(N(C)C)cc2)([c]2ccccc2)[c]2ccccc2)cc1 | 7 | 95% (active) | 98.3% (active) | 1 | 96% (active) | 96.5% (active) | 10 | 92% (active) | 97.7% (active) | 0 | 89% (active) | 95.9% (active) | -19 | 98% (active) | 95.7% (active) | 5 | 96% (active) | 97.4% (active)
CC(=O)OCC1OC(SSc2ccccc2)C(OC(C)=O)C(OC(C)=O)C1OC(C)=O (configuration not stated) | -2 | 13% | 59.4% | -30 | 69% | 44.6% | 10 | 7% | 58.1% | -13 | 5% | 45% | -12 | 8% | 8.5% | -17 | 73% (active) | 53.9%
O=[N+]([O-])c1ccc(S(=O)(=O)Cc2ccccc2)c2nonc12 | 6 | 99% (active) | 99% (active) | 11 | 99% (active) | 98.8% (active) | 10 | 99% (active) | 99% (active) | -11 | 98% (active) | 96.3% (active) | 2 | 99% (active) | 98.4% (active) | 6 | 99% (active) | 98.2% (active)
